The source of these data is PubChem BioAssay (Tox21).

Results filed as inconclusive are left out. Entries that show only a call come without a potency. Activity calls are given as the source filed them. Calls come from the whole dose curve.

The assay is described as follows: p53 small molecule agonists, cell-based qHTS assay with rat liver microsomes (AID 1963578). The note with it: HCT-116 p53RE-bla, beta-lactamase ratio, 16 h; series mostly up to 66 µM. The source says:
U.S. Tox21 Program National Center for Advancing Translational Sciences [NCATS] Division of Preclinical Innovation [DPI] U.S. Environmental Protection Agency [EPA] National Institutes of Environmental Health Sciences [NIEHS] National Toxicology Program [NTP] U.S. Food and Drug Administration [FDA] Tox21 Assay Overview: p53, a tumor suppressor protein, is activated following cellular insult, including DNA damage and other cellular stresses. The activation of p53 regulates cell fate by inducing DNA repair, cell cycle arrest, apoptosis, or cellular senescence. The activation of p53, therefore, is a good indicator of DNA damage and other cellular stresses. […] The activation of the reporter gene under culture conditions can be detected by fluorescence intensity. This cell line was used to screen the Tox21 10K compound library in the condition of presence of rat liver microsomes and to identify agonists that activate the p53 signaling pathway after in vitro metabolic activation (Ooka et al., Archive of Toxicology 96:1975-1987, 2022).
Tox21 Assay Protocol Summary: The p53RE-bla cells were dispensed at 4,000cells/3ul/well in 1536-well black-clear bottom plates. After the assay plates were incubated at 37 C, 5% CO2 incubator for 5 hours, 23 nL of compounds dissolved in DMSO, positive controls or DMSO only was transferred to the assay plate. Following compound addition, 3 uL of rat liver microsomes (Molecular Toxicology, Boone, NC) at final concentration of 0.5 mg/mL and 1uL of Beta-Nicotinamide adenine dinucleotide 2-phosphate (NADPH) at final concentration of 0.5 mg/mL were transferred to the assay plate. The plates were incubated at 37 C for 16 hours. 1 uL of LiveBLAzer detection mixture was added to each well and the plates were incubated at room temperature in the dark for 2 h.
(In general: qHTS replaces the single test concentration by a dilution series.)
Turning to `Nc1ccc(Oc2cccc(Oc3ccc(N)cc3)c2)cc1`, the Potency result was “inactive”.

For the compound `CCOC(=O)C1CC(=O)C(=C(O)C2CC2)C(=O)C1` (stereo not given), the Potency result is “inactive”. The same measure, in the same setting: under `O=C(O)c1cccc(Oc2ccccc2)c1` stands “inactive”; under `On1nnc2ccccc21`, “inactive”; under `Nc1cc([N+](=O)[O-])cc(Cl)c1O`, “inactive”. In the case of `C/C=C\C/C=C/CCCCCCCCOC(C)=O`, the Potency entry is “inactive”. Take `COc1cc2c(cc1OC)C(=O)CC2`: the Potency result is “inactive”. On to `FC(F)OC(Cl)C(F)(F)F` (stereo not given), for which the Potency entry is “inactive”. As for `O=[N+]([O-])c1cccc(I)c1`, the Potency result was “inactive”.

With `CNC(=O)CN(CCN(CCN(CC(=O)[O-])CC(=O)NC)CC(=O)[O-])CC(=O)[O-].O.[Gd+3]`, the Potency entry is “inactive”.

Turning to `COc1ccccc1N1CCN(CCCNc2cc(=O)n(C)c(=O)n2C)CC1`, the Potency result was “inactive”.

On to `O=C(O)C1(C(=O)O)CCC1.[NH2-].[NH2-].[Pt+2]`, for which the Potency entry is “inactive”. The same measure, in the same setting: as for `C=CC(=O)O`, the entry is “inactive”; as for `NC(CS)C(=O)O` (stereo not given), “inactive”. For `CCCCCCCCCCOc1cc2c(=O)c(C(=O)OCC)c[nH]c2cc1OCC`, the activation is 0.878% [at 5.99 µM] (inactive).

For the compound `COc1ccc(CCN(C)CCCC(C#N)(c2cc(OC)c(OC)c(OC)c2)C(C)C)cc1OC` (stereo not given), the Potency result was “inactive”. For the compound `CCCCC(CC)CN` (stereo not given), the Potency entry was “inactive”.

`CN1CCC(=C2c3ccccc3CCc3sccc32)CC1`: the Potency result was “inactive”. The same measure, in the same setting: as for `Cc1ccc(Cl)c(OCC(O)CNC(C)(C)C)c1` (stereo not given), the entry is “inactive”.

Regarding `Cc1ccccc1C(=O)Nc1ccc(C(=O)N2CCCC(N(C)C)c3ccccc32)cc1` (stereo not given), the Potency entry was “inactive”. Regarding `O=c1[nH]sc2cc(Cl)ccc12`, the Potency result was “inactive”. Same read-out and setting: as for `c1cc2c3c(c1)ccc1cccc(c13)C2`, the entry is “inactive”; as for `Cc1nc(-c2ccc(OCC(C)C)c(C#N)c2)sc1C(=O)O`, “inactive”. With `O=c1[nH]c(=O)c2[nH]c(=O)[nH]c2[nH]1`, the activation is 1.18% [at 5.99 µM] (inactive). Regarding `CCOC(=O)Cc1cccc2ccccc12`, the Potency result was “inactive”. As to `COc1ccc2[nH]c(S(=O)Cc3ncc(C)c(OC)c3C)nc2n1` (stereo not given), the Potency result was “inactive”. On the same count and under the same terms, as for `N=c1ccn2c(n1)O[C@H]1[C@H](O)[C@@H](CO)O[C@H]12`, the entry is “inactive”; as for `c1ccc(COCc2ccccc2)cc1`, “inactive”. The same measure, in the same setting: as for `CCN(CC)C(=O)Nc1ccc(OCC(O)CNC(C)(C)C)c(C(C)=O)c1` (stereo not given), the entry is “inactive”; as for `CC(C)C(=O)OCC(C)(C)C(O)C(C)C` (stereo not given), “inactive”; as for `CCNC(=O)C1CC(C)CCC1C(C)C` (stereo not given), “inactive”. Same read-out and setting: under `CCC(=O)O[C@]1(C(=O)COC)[C@@H](C)C[C@H]2[C@@H]3CCC4=CC(=O)C=C[C@]4(C)C3(F)[C@@H](O)C[C@@]21C` (stereo not given in full) stands “inactive”; under `CCCn1cnc2c1c(=O)n(CCCCC(C)=O)c(=O)n2C`, “inactive”. For the compound `CCCCc1nc(Cl)c(CO)n1Cc1ccc(-c2ccccc2-c2nn[nH]n2)cc1`, the Potency entry was “inactive”.

For `CC/C=C\CCOC(=O)c1ccccc1O`, the Potency result is “inactive”. Still for that read-out and setting: under `COc1ccc(CN2CCN(C(c3ccc(F)cc3)c3ccc(F)cc3)CC2)c(OC)c1OC` stands “inactive”; under `CCn1nc(Cc2ccccc2)cc1C1CCN(C[C@H]2C[C@H](N(C)[C@@H](C(=O)O)C(C)C)C[C@@H]2c2cccc(F)c2)CC1`, “inactive”. On the same count and under the same terms, as for `Cc1cc(C)n(CO)n1`, the entry is “inactive”; as for `CCOC(=O)COc1cc(-n2ncc(C(F)(F)F)c(C)c2=O)c(F)cc1Cl`, “inactive”; as for `Cc1cccc(CN2CCN(C(c3ccccc3)c3ccc(Cl)cc3)CC2)c1` (stereo not given), “inactive”.
